According to the supplement of paper PMC12636033:
± gives the standard deviation of the averaged measurements. Whole data set: some 33,000 sequences, median “E-score (rank enrichment, -0.5 to 0.5)” near -0.0043, cut for the highest 2% near 0.24. Shown is part of a subset that was picked to be rich in the highest values.

These sequences were tested on 2Sp-muMax20 (muMax20 with two 2,6-bis(methyl)pyridine Cys staples) (assay: PBM 8-mer E-score (E-score (rank enrichment, -0.5 to 0.5)); higher = stronger preferential binding).
Experimental: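 Protein binding microarray (universal PBM chip covering all 10-mers in fixed probe flanks) with chemically synthesized human Max(13-93) bHLH-LZ analogs (not full-length Max) bearing noncanonical residues (hArg, Tha, Aib, Nle at 65) and aromatic Cys staples. Read-out per 8-mer (and its reverse complement): E-score (rank-based enrichment, -0.5 to 0.5) and Z-score of median probe intensity.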
CCACACAC was tested, and the “PBM 8-mer E-score” value was 0.0649 ± 0.082. In the case of CAAGAGCC, the “PBM 8-mer E-score” value is reported as -0.0162 ± 0.036. With AGGGCGGG the “PBM 8-mer E-score” value was 0.311 ± 0.011. In the case of GCGCATCA, the “PBM 8-mer E-score” value is reported as 0.0862 ± 0.011. GATAAAAA was tested, and the “PBM 8-mer E-score” value was 0.17 ± 0.036. In the case of GAGGGTCC, the “PBM 8-mer E-score” value is reported as -0.156 ± 0.027. ACACCATG was tested, and the “PBM 8-mer E-score” value was 0.0073 ± 0.025. With ATATAAAA the “PBM 8-mer E-score” value was 0.3008 ± 0.00046. CCATTGTC was tested, and the “PBM 8-mer E-score” value was -0.0232 ± 0.0014. For ATCATGAG, the “PBM 8-mer E-score” value was 0.0344 ± 0.13. For TGTGAAAA, the “PBM 8-mer E-score” value was 0.289 ± 0.035. With AAAACATG the “PBM 8-mer E-score” value was 0.24 ± 0.078. In the case of GCTATATA, the “PBM 8-mer E-score” value is reported as 0.149 ± 0.013. CGGTCGTC was tested, and the “PBM 8-mer E-score” value was -0.18 ± 0.017. CACCCTCG was tested, and the “PBM 8-mer E-score” value was 0.07079 ± 0.00033. In the case of CATGTTGA, the “PBM 8-mer E-score” value is reported as 0.244 ± 0.023. In the case of AACGCGCG, the “PBM 8-mer E-score” value is reported as 0.263 ± 0.023. In the case of AGAAACAA, the “PBM 8-mer E-score” value is reported as 0.23 ± 0.034. With CCGGCCGG the “PBM 8-mer E-score” value was -0.229 ± 0.081. For ATTCTAGG, the “PBM 8-mer E-score” value was -0.0261 ± 0.025. With CGGTTACG the “PBM 8-mer E-score” value was -0.19 ± 0.072. For ACGCCCCC, the “PBM 8-mer E-score” value was -0.168 ± 0.036. For AAAAATAG, the “PBM 8-mer E-score” value was 0.122 ± 0.058. For ATTCGACA, the “PBM 8-mer E-score” value was -0.0611 ± 0.091. In the case of GGCCCCAA, the “PBM 8-mer E-score” value is reported as 0.00781 ± 0.067. ATGCGCAG was tested, and the “PBM 8-mer E-score” value was 0.0186 ± 0.025. With GACAGGTC the “PBM 8-mer E-score” value was -0.12 ± 0.088. For CTATTAAA, the “PBM 8-mer E-score” value was 0.141 ± 0.053. In the case of AAATGTTA, the “PBM 8-mer E-score” value is reported as 0.156 ± 0.028. For CAAGGCTG, the “PBM 8-mer E-score” value was -0.037 ± 0.11. For TCGCGCGA, the “PBM 8-mer E-score” value was 0.265 ± 0.11. For GACGGGCA, the “PBM 8-mer E-score” value was -0.0942 ± 0.011. CCAATAAA was tested, and the “PBM 8-mer E-score” value was 0.211 ± 0.035. In the case of ACGTGTAG, the “PBM 8-mer E-score” value is reported as 0.0238 ± 0.1. For ATAGGGGA, the “PBM 8-mer E-score” value was 0.138 ± 0.033. AAGATATA was tested, and the “PBM 8-mer E-score” value was 0.259 ± 0.022. ACAACACG was tested, and the “PBM 8-mer E-score” value was 0.185 ± 0.037. For CCTTTCAC, the “PBM 8-mer E-score” value was 0.0665 ± 0.067. With ATAAGGAT the “PBM 8-mer E-score” value was 0.258 ± 0.011. In the case of CGAGGACC, the “PBM 8-mer E-score” value is reported as -0.245 ± 0.046. With AATAATGA the “PBM 8-mer E-score” value was 0.238 ± 0.017. With CCCCCAAC the “PBM 8-mer E-score” value was -0.253 ± 0.01. In the case of CGAGGCTC, the “PBM 8-mer E-score” value is reported as -0.224 ± 0.035. GACGGAAA was tested, and the “PBM 8-mer E-score” value was 0.0756 ± 0.07. CCCCACGC was tested, and the “PBM 8-mer E-score” value was 0.095 ± 0.036. For AGTCCTTC, the “PBM 8-mer E-score” value was -0.195 ± 0.04. With CCAGTATC the “PBM 8-mer E-score” value was -0.0909 ± 0.022. With GCACGTGA the “PBM 8-mer E-score” value was 0.29 ± 0.034. With TATATTAA the “PBM 8-mer E-score” value was 0.211 ± 0.059. For GCCAAACC, the “PBM 8-mer E-score” value was -0.0278 ± 0.14. In the case of CAAAGGGG, the “PBM 8-mer E-score” value is reported as 0.00961 ± 0.03. With GTATCAAA the “PBM 8-mer E-score” value was 0.167 ± 0.037. CACGTGAG was tested, and the “PBM 8-mer E-score” value was 0.255 ± 0.005. With ATACTACC the “PBM 8-mer E-score” value was 0.147 ± 0.029. For CGCAACCA, the “PBM 8-mer E-score” value was 0.0737 ± 0.021. In the case of CCCCGCCG, the “PBM 8-mer E-score” value is reported as 0.131 ± 0.011. In the case of ACACAAAG, the “PBM 8-mer E-score” value is reported as 0.206 ± 0.045. For CTTATAAC, the “PBM 8-mer E-score” value was 0.0403 ± 0.076. In the case of ATGGCTGG, the “PBM 8-mer E-score” value is reported as -0.00368 ± 0.018. AGATGTGC was tested, and the “PBM 8-mer E-score” value was 0.0607 ± 0.028. ATTAATAG was tested, and the “PBM 8-mer E-score” value was 0.197 ± 0.079. In the case of GCAATTGA, the “PBM 8-mer E-score” value is reported as 0.0718 ± 0.079. GTCGCGAC was tested, and the “PBM 8-mer E-score” value was 0.314 ± 0.014. In the case of AAATATAC, the “PBM 8-mer E-score” value is reported as 0.087005 ± 2.1e-05. For CATTTCAC, the “PBM 8-mer E-score” value was 0.0886 ± 0.049. For AAGCGGCA, the “PBM 8-mer E-score” value was -0.0432 ± 0.047. For TAATATGA, the “PBM 8-mer E-score” value was 0.135 ± 0.072. For AACGTGGC, the “PBM 8-mer E-score” value was 0.163 ± 0.041. With AGTATAAT the “PBM 8-mer E-score” value was 0.307 ± 0.047. For AACATAAA, the “PBM 8-mer E-score” value was 0.164 ± 0.097. In the case of CTTTTCAC, the “PBM 8-mer E-score” value is reported as 0.287 ± 0.021. For CTCGCTTC, the “PBM 8-mer E-score” value was -0.0128 ± 0.0032. With AATATTCT the “PBM 8-mer E-score” value was 0.231 ± 0.057. GGACGCAA was tested, and the “PBM 8-mer E-score” value was 0.0641 ± 0.04. In the case of TACATGCA, the “PBM 8-mer E-score” value is reported as 0.222 ± 0.018. With AAAATGCT the “PBM 8-mer E-score” value was 0.263 ± 0.0092. AGTATAAG was tested, and the “PBM 8-mer E-score” value was 0.273 ± 0.061. GATAGGGC was tested, and the “PBM 8-mer E-score” value was 0.081 ± 0.019. AAATTATC was tested, and the “PBM 8-mer E-score” value was 0.199 ± 0.084. AGTGTGTA was tested, and the “PBM 8-mer E-score” value was 0.0578 ± 0.047. With ACACAAAC the “PBM 8-mer E-score” value was 0.271 ± 0.025. With ATATAGTA the “PBM 8-mer E-score” value was 0.231 ± 0.019. With AATTTGGA the “PBM 8-mer E-score” value was 0.0583 ± 0.086. With ATATTAGC the “PBM 8-mer E-score” value was 0.166 ± 0.0073. AGCCGGTG was tested, and the “PBM 8-mer E-score” value was -0.254 ± 0.045. For GACGTGAA, the “PBM 8-mer E-score” value was -0.25 ± 0.025. For AGGAGGGA, the “PBM 8-mer E-score” value was 0.000855 ± 0.036. For TATGTGAA, the “PBM 8-mer E-score” value was 0.308 ± 0.017. CGGCGGAG was tested, and the “PBM 8-mer E-score” value was -0.149 ± 0.039. For AATGTGGC, the “PBM 8-mer E-score” value was 0.124 ± 0.005. With CGGTAACC the “PBM 8-mer E-score” value was -0.288 ± 0.086. In the case of GATACCTA, the “PBM 8-mer E-score” value is reported as 0.155 ± 0.013. In the case of ACAAAGCT, the “PBM 8-mer E-score” value is reported as 0.00391 ± 0.011. In the case of AGGGCGGA, the “PBM 8-mer E-score” value is reported as -0.101 ± 0.0044. For CGTGACTA, the “PBM 8-mer E-score” value was 0.0126 ± 0.018. With AATTCTAA the “PBM 8-mer E-score” value was 0.133 ± 0.092. For GGCGCTAA, the “PBM 8-mer E-score” value was -0.136 ± 0.035. For GTGTACTA, the “PBM 8-mer E-score” value was 0.0822 ± 0.031. In the case of CATATTGG, the “PBM 8-mer E-score” value is reported as 0.251 ± 0.0054. TGAATCAA was tested, and the “PBM 8-mer E-score” value was 0.1418 ± 0.00071. In the case of CCATTATC, the “PBM 8-mer E-score” value is reported as 0.157 ± 0.04. With AGCCCAAC the “PBM 8-mer E-score” value was 0.0919 ± 0.041. In the case of ACATGTGA, the “PBM 8-mer E-score” value is reported as 0.312 ± 0.0028. With TATATAGA the “PBM 8-mer E-score” value was 0.166 ± 0.025. In the case of AGTGCCCG, the “PBM 8-mer E-score” value is reported as -0.183 ± 0.011. With CGTAACGA the “PBM 8-mer E-score” value was 0.0392 ± 0.11. For ACAAGATG, the “PBM 8-mer E-score” value was 0.115 ± 0.02. ACGCGAAC was tested, and the “PBM 8-mer E-score” value was 0.0549 ± 0.069. For CGAATTGA, the “PBM 8-mer E-score” value was 0.141 ± 0.014. In the case of ACTGTAGG, the “PBM 8-mer E-score” value is reported as 0.0115 ± 0.027.
